Bioassay records from PubChem BioAssay.
CASP6_VEID_inh = human caspase-6 inhibitors, primary screen, biochemical, VEID-R110 fluorescence, single point, set 2; inhibition, % at 12.5 µM; 0.53% of 350,000 active; P55212; purified caspase-6, Z-VEID-R110 cleavage fluorescence;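 active = mean inhibition across replicates at least about 35%, with every replicate also reaching that limit, limit read from the data; inconclusive = only one of the two criteria met; inactive = neither criterion met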;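 also: 0% = median of neutral control wells and 100% = no fluorescence left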
CFTR_F508del_cor = F508del CFTR correction, initial screen, CFBE line, single point; activity (quench increase), % at 7.58 µM; 0.36% of 350,000 active; AID 720511, 2013; CFBE cells, YFP halide quenching; stimulated with forskolin plus potentiator P3; % fluorescence drop versus neutral controls;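 active = mean added fluorescence quench of at least 8% versus neutral control, with both replicates also reaching 8%; inconclusive = only one of the mean or replicate conditions met; inactive = mean below 8% and not both replicates reaching 8%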;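 also: cells transiently co-express mutant CFTR-F508del with the halide-sensitive YFP; corrector assay measuring rescue of mutant channel to the surface after 24 h compound exposure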
PglD_DTNB = C. jejuni PglD acetyltransferase inhibitors, primary screen, biochemical, DTNB colorimetric, single point; UDP-N-acetylbacillosamine N-acetyltransferase PglD (Campylobacter jejuni); purified PglD enzyme, DTNB colorimetric CoA detection; inhibition, % at 12.5 µM; 0.098% of 360,000 active; in the data active = inhibition above about 16%, passing the limit was not always enough; inconclusive = no clear call, values can overlap the other calls
ALR_H2O2_inh = inhibitors of human ALR sulfhydryl oxidase, primary screen, biochemical, H2O2 detection, HRP-luminol luminescence, single point | FAD-linked sulfhydryl oxidase ALR (Homo sapiens), P55789 | purified ALR, DTT oxidation | inhibition, % (test concentration not listed) | 3.8% of 290,000 active | AID 485317, 2010;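 active = mean replicate inhibition above about 79%, with every replicate also reaching it, limit read from the data; inconclusive = only one of the two criteria met; inactive = mean below limit and not every replicate reaching it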
Target sequence (P55789 whole entry, looked up): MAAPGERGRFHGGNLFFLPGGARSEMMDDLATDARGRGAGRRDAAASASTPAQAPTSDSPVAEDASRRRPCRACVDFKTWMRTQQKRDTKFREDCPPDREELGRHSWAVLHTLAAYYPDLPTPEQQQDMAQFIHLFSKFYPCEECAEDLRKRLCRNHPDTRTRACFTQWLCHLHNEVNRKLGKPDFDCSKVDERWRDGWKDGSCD
HIV_Env_fusion = inhibitors of HIV-1 Env-driven cell-cell fusion, primary screen, HeLa-JRFL effector, CEM21 target cells, luciferase | inhibition, % at 12.3 µM | 1.1% of 360,000 active;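 active = mean replicate inhibition score of at least 50 and every replicate individually at or above 50; inconclusive = only one of the two criteria met; inactive = mean below 50 and not all replicates reaching 50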;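 also: 0% = plate neutral controls and 100% = maraviroc near 300 nM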
NSD2_inh = NSD2 histone methyltransferase inhibitors, primary screen, biochemical, AlphaScreen, single concentration, set 2. inhibition, % at 12.5 µM. 0.54% of 310,000 active. AID 743445, 2014. Histone-lysine N-methyltransferase NSD2 (Homo sapiens), O96028. NSD2 peptide methylation, 120 min; in the data active = inhibition above about 50%
Starred values were filed as active, the others as inactive; ? = inconclusive; . = not tested or not shown; [ ] = remark or other dose. The list is not random: actives were taken first. Their share in the collection is about 4.1%.

SMILES CASP6_VEID_inh CFTR_F508del_cor PglD_DTNB ALR_H2O2_inh HIV_Env_fusion NSD2_inh
Clc1cccc(-c2nn3c(Cn4cnc5ccccc54)nnc3s2)c1 57* 2 . . . 4
CNC[C@H]1OCCCC[C@@H](C)Oc2ccc(NC(=O)Nc3ccccc3)cc2C(=O)N([C@H](C)CO)C[C@H]1C . -2 2 . -31[16.7_µM] .
CC(C)NC(=O)Nc1ccc2c(c1)C(=O)N([C@H](C)CO)C[C@@H](C)[C@@H](CN(C)C(=O)CCC(F)(F)F)OCCCC[C@@H](C)O2 0 -1 0 . 79*[16.7_µM] .
CN1CCN(Cc2nc3ccccc3c(=O)n2Cc2nc(-c3ccc4ccccc4c3)cs2)CC1 -3 -5 . 98* 11 0
O=C(NC1CCN(Cc2ccccc2)CC1)c1cc(S(=O)(=O)N2CCOCC2)ccc1Cl -2 15* 2 . 3 -3
C[C@H](CO)N1C[C@H](C)[C@H](CN(C)Cc2ccc(C(F)(F)F)cc2)OCCCC[C@H](C)Oc2ccc(NC(=O)C3CCCCC3)cc2C1=O . 2 0 . 18[16.7_µM] .
COc1ccccc1CNC(=O)C[C@H]1CC[C@H]2[C@@H](COc3ccc(NC(=O)Nc4ccc(F)c(F)c4)cc3C(=O)N2C)O1 -1 0 -3 . . .
O=C(CSc1ccccc1)Nc1ccccc1C(=O)O . . 2 35 -39 0
Nc1ccc(-c2cn3cccnc3n2)cc1 -6 -3 3 . -13 1
CCN(CC)CCCNC(=O)c1cc2c(-c3ccc(Cl)cc3)nn(C)c2s1 -6 -1 -8 94* 0 .
